From PubChem BioAssay
The source made the active and inactive calls. Unless noted, no rule for the calls is given here.

How the values were obtained:
[1] = tested on: Wnt5a (protein binding on small-molecule microarray); test: small molecules binding Wnt5a protein – biophysical, small-molecule microarray, 635/667 nm fluorescence, primary screen (AID 1142); conditions: 635 nm fluorescence, higher = more signal;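 also: fluorescence read at 667 nm with signal to noise per printed feature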
[2] = ATP-based viability of Huh7 replicon cells – cell-based, CellTiter-Glo luminescence, basal, 48 h, cytotoxicity control for HCV replication inhibitor project, primary screen (AID 1143); conditions: higher = more signal, called active from +8 up or from −8 down;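 also: Huh7 hepatoma cells carrying a hepatitis C replication reporter with no stimulus; test concentration not given here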
[3] = Pseudomonas biofilm growth suppression – PAO1 strain, BacTiter-Glo luminescence, LB-PBS, primary screen (AID 1144); conditions: P. aeruginosa PAO1 biofilm, 12 h, higher = more signal
[4] = basal CRE-LacZ reporter activity in PC12 – cell-based, unstimulated, primary screen (AID 1145); conditions: no forskolin, luminescence, 4.5 h, higher = more signal, called active from +8 up or from −8 down
[5] = forskolin-driven CRE-LacZ activity in PC12 – cell-based, CRE-LacZ reporter, forskolin-stimulated, primary screen (AID 1146); conditions: luminescence, 4.5 h, higher = more signal, called active from +8 up or from −8 down;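 also: PC12 cells with 6xCRE LacZ reporter stimulated by forskolin 10 µM; beta-galactosidase reporter signal reflecting CREB driven transcription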
[6] = molecular target: Streptavidin (Streptomyces avidinii) (UniProt P22629); test: compounds binding control protein streptavidin – biophysical, small-molecule microarray, 635/667 nm fluorescence, artefact control for SMM compound annotation, primary screen (AID 1147); conditions: higher = more signal;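 also: signal reflects streptavidin binding to arrayed compounds as a control protein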
Chain of Streptavidin (Streptomyces avidinii) (P22629 whole entry, looked up): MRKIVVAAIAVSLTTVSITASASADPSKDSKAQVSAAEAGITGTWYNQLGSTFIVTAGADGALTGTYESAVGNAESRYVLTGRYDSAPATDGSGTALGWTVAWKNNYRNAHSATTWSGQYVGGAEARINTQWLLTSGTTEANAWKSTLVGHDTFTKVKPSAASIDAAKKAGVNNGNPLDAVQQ

[7] = probe aInhba binding on compound microarray – biochemical, small-molecule microarray, 635/667 nm fluorescence, primary screen (AID 1148); conditions: higher = more signal;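 also: score merges 667nm spot fluorescence with signal-to-noise for antibody binding to printed compounds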
Torsin-1A (Homo sapiens) [8] = molecular target: Torsin-1A (Homo sapiens) (UniProt O14656); test: TOR1A wild-type binding on microarray – cell lysate, small-molecule microarray, lysate, 635/667 nm, primary screen (AID 1149); conditions: COS7 hTOR1A-WT lysate, 635 nm fluorescence, higher = more signal
Chain of Torsin-1A (Homo sapiens) (O14656 whole entry, looked up): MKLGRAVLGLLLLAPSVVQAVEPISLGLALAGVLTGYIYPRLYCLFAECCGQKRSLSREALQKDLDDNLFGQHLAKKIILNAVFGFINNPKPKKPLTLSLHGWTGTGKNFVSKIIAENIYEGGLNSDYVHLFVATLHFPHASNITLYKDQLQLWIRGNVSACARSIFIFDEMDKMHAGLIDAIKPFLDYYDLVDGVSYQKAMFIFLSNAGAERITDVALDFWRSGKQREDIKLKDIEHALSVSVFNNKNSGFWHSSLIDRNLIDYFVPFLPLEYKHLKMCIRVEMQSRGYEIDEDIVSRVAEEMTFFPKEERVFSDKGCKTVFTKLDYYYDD

Torsin-1A (Homo sapiens) [9] = molecular target: Torsin-1A (Homo sapiens) (UniProt O14656); test: torsin A mutant lysate binding on microarrays – cell lysate, small-molecule microarray, COS7 lysate, 635/667 nm fluorescence, primary screen (AID 1150); conditions: COS7 hTOR1A mutant lysate, 635 nm fluorescence, higher = more signal;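 also: score pools 667 nm emission and signal to noise measuring lysate protein binding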
[10] = tested on: Sonic hedgehog protein (Shh); test: Sonic hedgehog microarray binding compounds – biochemical, small-molecule microarray, 635/667 nm fluorescence, primary screen (AID 1151); conditions: 635 nm fluorescence, higher = more signal;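 also: Shh protein binding to compounds spotted on small-molecule microarray slides; score combines spot fluorescence intensity with signal-to-noise across triplicate slides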

SMILES | composite z-score [1] | z-score [2] | z-score [3] | z-score [4] | z-score [5] | composite z-score [6] | composite z-score [7] | composite z-score (Torsin-1A (Homo sapiens) [8]) | composite z-score (Torsin-1A (Homo sapiens) [9]) | composite z-score [10]
C=C(COC)C(=O)CC[C@H](OC(C)=O)c1ccccc1OCCO | 0.0375 | -4.1 (inactive) | -0.0151 (inactive) | 6.35 (inactive) | 4.62 (inactive) | -0.955 | 0.858 | 2.34 | 0.851 | 1.8
CCCC=C(CCC)[C@@H](NC(=O)c1ccc(C(=O)OC)cc1)c1ccc(C(=O)OC)cc1 | 0.41 | -2.2 (inactive) | 0.668 (inactive) | 1.53 (inactive) | 1.06 (inactive) | 0.239 | 0.18 | -0.266 | -0.415 | -1.35
C=CCN1C(=O)[C@]2(O[C@H](CCO)[C@@H]([Si](C)(C)c3ccc(OC)cc3)[C@@H]2C)c2cc(N3C(=O)c4ccccc4Oc4ccccc43)ccc21 | 0.169 | -7.94 (inactive) | -0.323 (inactive) | 22.6 (active) | -3.24 (inactive) | 0.763 | -0.045 | 0.493 | 0.418 | 0.804
COC(=O)c1c2oc(c1C(=O)OC)C(=O)N[C@H](Cc1ccccc1)Cn1cc(nn1)C1(CCCCC1)NC(=O)N[C@H](CO)CC2 | 0.075 | 0.0261 (inactive) | -0.72 (inactive) | 8.64 (active) | 0.334 (inactive) | -0.626 | 0.161 | 0.3 | 0.29 | 1.52
COC(=O)Cn1c(C(=O)N(C)C)cc2c1C[C@H]1CN(C(=O)c3ccccc3)[C@@](Cc3ccccc3)(C(=O)OC)[C@@H]21 | 0.135 | -0.273 (inactive) | -0.334 (inactive) | -0.189 (inactive) | -0.637 (inactive) | 0.822 | 0.105 | 0.263 | 0.541 | -0.535
N#Cc1ccc(NN2C(C(O)c3ccc(B(O)O)cc3)C=CC3CN(c4ccccc4)C(=O)C32)cc1 (stereo not given) | -0.465 | -0.0138 (inactive) | -0.454 (inactive) | -0.898 (inactive) | -0.758 (inactive) | 0.287 | -0.128 | -0.0754 | 0.103 | -0.944
CC[C@@H](O[Si](C#C[Si](C(C)C)(C(C)C)C(C)C)(C(C)C)C(C)C)c1cn([C@H](CO)Cc2ccccc2)nn1 | -0.142 | 0.0926 (inactive) | -0.805 (inactive) | -0.607 (inactive) | -0.038 (inactive) | 0.391 | 0.0104 | 0.0922 | -0.209 | 1.24
[N-]=[N+]=NCc1ccccc1[C@H]1OC(c2ccc(OCCCO)cc2)=N[C@@]1(CCS(=O)(=O)c1ccccc1)C(=O)O | -0.0632 | -0.0569 (inactive) | 0.637 (inactive) | -0.435 (inactive) | -0.427 (inactive) | 0.729 | -0.13 | -0.359 | 0.622 | -1.37
O=C1OCCC/C=C\[C@H]2OC34C=CCN(Cc5ccccc5)C(=O)[C@H]3N(CCO)C(=O)[C@@H]4C12 (stereo not given in full) | 0.0691 | 0.347 (inactive) | -1.38 (inactive) | -0.0899 (inactive) | -0.0501 (inactive) | -1.06 | 0.225 | 1.3 | 0.232 | 1.87
COCCOC(=O)N1C(=O)[C@@]2(c3cc(C#CC4=CCCCC4)ccc31)[C@H](c1ccc(O)cc1)N1[C@H](c3ccccc3)[C@H](c3ccccc3)OC(=O)[C@H]1[C@@H]2C(=O)N1CCc2cc(OC)c(OC)cc2C1 | -0.0266 | -0.713 (inactive) | 0.315 (inactive) | -0.375 (inactive) | 0.109 (inactive) | 0.112 | 0.103 | 0.175 | 0.893 | 0.514
